According to publication PMC12136788:
Whole data set: some 24,000 sequences, median “enrichment r” near 0.99, cut for the highest 2% near 3.7. Shown is part of a subset that was picked to be rich in the highest values.

T1: UNK ZnF1-3 (human, UniProt Q9C0B0 31-174)
T1 sequence: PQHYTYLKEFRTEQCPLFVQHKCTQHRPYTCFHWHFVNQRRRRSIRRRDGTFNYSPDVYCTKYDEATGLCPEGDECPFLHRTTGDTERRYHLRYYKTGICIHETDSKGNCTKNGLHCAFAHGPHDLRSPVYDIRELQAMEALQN

B1: chr22:38201524:38201525:+_ENSG00000189060_ENST00000340857|hu_hu|FALSE|FALSE (ssRNA)
RNA: GGGAGUUCUACAGUCCGACGAUCCGCAGGGGCGGACGUGGAAUUCUCGGUCAUGGUGGCCUGUCUGGUCCGGCUGUUGAAGGCGCCUUCCAAAGGGCCAGCCCUCGUCGGAGGCUGAGCAAAGCCUGCCUCGGGAUCUGCUCCCAACAGAGGAUUGAGCAUCA
B2: chr16:17038481:17038482:+_ENSMUSG00000063358_ENSMUST00000069107|mus_mus|FALSE|FALSE (ssRNA)
RNA: GGGAGUUCUACAGUCCGACGAUCCUUGUCCUGACCAAUUUAAGAUCUGUAUCCUGGCUGGAAUCUAGCAGUCUCUUCAAAAAUGAGUUCUUUGAGCUUCUCCUUAGGUAAGUCGUCCAACUCCAUGUCAAACUUGAAUGGCGCCAACAGAGGAUUGAGCAUCA
B3: chr11:77336104:77336105:-_ENSG00000074201_ENST00000525064|hu_mus|hu_hu_hu_mus_False|48_108 (ssRNA)
RNA: GGGAGUUCUACAGUCCGACGAUCCUCGCACAUUGCAGUGAACAUCGCCUCCAAUGCUGACUUAUCACUGGGCACAAAUCGAAAUUCAGUAAUAGGUUCAACAUCAUCAUUGUCUUCCUCAUCUUCAUCAGAGAGAGGUUCUUUCAACAGAGGAUUGAGCAUCA
B4: 42454244_42454364_2548_CDS_ENSG00000166887_ENST00000318006|human|control|control (ssRNA)
RNA: GGGAGUUCUACAGUCCGACGAUCAUGGAGAAGGUUCUUGAGCACUUGAUUGAACCGUUUCUUUUGUGCAUUUUCUUCCAAGACCUUUUCCAGGAAGAUGCGUAUGUCAUUGAUCUGAGUGUUUGCUGGCAGAAGGUUGAGGGCCAACAGAGGAUUGAGCAUCA
B5: chr3:9412954:9412955:+_ENSG00000134077_ENST00000452837|hu_mus|hu_hu_hu_mus_False|1_78 (ssRNA)
RNA: GGGAGUUCUACAGUCCGACGAUCGGUUGAUAUCUCUUCUUUGAUGGCUGGAUUUUCAUAAUAAUCUAAGAUAUGUGAAUCUGAAGUGCUGCUGGCAUGCUUUUUCUUACCAUCUUUCUCAUCUGCUUUGUCUCCUUGUCCAUUCAACAGAGGAUUGAGCAUCA
B6: 54532081_54532201_669_3pUTR_ENSMUSG00000073678_ENSMUST00000097739|mouse|control|control (ssRNA)
RNA: GGGAGUUCUACAGUCCGACGAUCGACUGAGCAGAGACAUAAAGAAAGCAAAAGAAACACCACAGGGAAGGUUUCAACUGUAGUAACCAGACAUCUACACCAAAAAUGGAUUGUGCAAAACAACUGAUUUUUUUUUUUUUUUUACAACAGAGGAUUGAGCAUCA
B7: chr4:148551591:148551592:-_ENSMUSG00000063077_ENSMUST00000060537|mus_hu|mus_mus_mus_hu_False|1_48 (ssRNA)
RNA: GGGAGUUCUACAGUCCGACGAUCACCUGACAAAAUUAAAUAUCCCUGUAAAUUAGACAAUAAGCAGCAGGCAACAAAGUCUUUGCUUUGAAAUAUGUGCCAGGAAAAGUCAUCUUGUUUUUAGAUCUCAAGAGACACAACCAUCAACAGAGGAUUGAGCAUCA
B8: chr3:142455422:142455423:-_ENSMUSG00000004591_ENSMUST00000043812|mus_hu|FALSE|FALSE (ssRNA)
RNA: GGGAGUUCUACAGUCCGACGAUCGAAAAAACAAUAAAGUCAUAGAUUAGGAGAAAAAAAUAUAAAAUCAAACCAAACCAAAACAAACAAAAAACUACAGGCAAGUGGAAAGUCAUGGUUUGUAAAAAGACAACCCUAAAAGAGCAACAGAGGAUUGAGCAUCA
B9: 110765750_110770449_1192_CDS_ENSG00000174437_ENST00000539276|human|control|control (ssRNA)
RNA: GGGAGUUCUACAGUCCGACGAUCCUCAUUAAGGGAACAAGUAUCACCUUCCACUCUGUCCAGAAUGAACAUCCUGCAGACUGACAUCUGGUUUGUUGUAAGUGUACCAGUCUUGUCUGAGCAGAUAACAGAAGUACAACCAAGCAACAGAGGAUUGAGCAUCA
B10: chr3:148802587:148802588:-_ENSG00000071794_ENST00000310053|hu_mus|FALSE|FALSE (ssRNA)
RNA: GGGAGUUCUACAGUCCGACGAUCUCCAACAACUUGUCCUCUCAUAGUUCCAAAUAAAACCAAAUCUUGCUCUUCAUCACUCGUUAGGAAGUCAUCUGGAGGAAUAAUGUCUUGGAAUUCAAAAUGUGGCAAGAAAGUUGAGUACAACAGAGGAUUGAGCAUCA
B11: 32390341_32390461_6886_3pUTR_ENSMUSG00000053774_ENSMUST00000115151|mouse|control|control (ssRNA)
RNA: GGGAGUUCUACAGUCCGACGAUCACUUUAACCCAAGGAGGACCCAGAGGUUCAAGGUUAUGUUCAACUAACUACACAGUCACUGAAGAGGUCAGCCUGAUCCAGGACAACCAGGACUAGAUAAAGAAAACUUAUCUCAAAGAACAACAGAGGAUUGAGCAUCA
B12: chr14:52780626:52780627:-_ENSMUSG00000035726_ENSMUST00000046709|mus_mus|FALSE|FALSE (ssRNA)
RNA: GGGAGUUCUACAGUCCGACGAUCUGAGCACUGCACCACAUAUGGACUUGUAAGGAGGAAAAAAAAAAAAAAAAAAAAAAAAAAAACAGCCACGAGUGCCAGUGUUUGUCUUCUGAUGCAGCAAAAACAACCCCAGAAUGUGCACAACAGAGGAUUGAGCAUCA
B13: chr7:141441981:141441982:+_ENSG00000106028_ENST00000265304|hu_mus|hu_hu_hu_mus_False|38_38 (ssRNA)
RNA: GGGAGUUCUACAGUCCGACGAUCCUCAUGUCUUACAAACUGACGAAAUACCUGUAACACAGGUCUUCGAAACAUGGCUUCUGUUUUUCUUACAACCAGUCUAAUCUGCUUUUCCUAAAGGAAAGAAAGAAAAGAGAAAAAUGACAACAGAGGAUUGAGCAUCA
B14: chr1:33860009:33860010:-_ENSMUSG00000042197_ENSMUST00000044455|mus_mus|motif|central (ssRNA)
RNA: GGGAGUUCUACAGUCCGACGAUCGCUGGAGAUAUCCCAAGGAACUGACGAGCUCUCACUUGGCCUAGAAUGAUGAAAUCGGAAACAACUCCUGGACUGCAGAUCACGUAUGACUCGGGACAUCUCAGCCACUUGUGUCUGGAGCAACAGAGGAUUGAGCAUCA
B15: chr5:56189439:56189440:+_ENSG00000095015_ENST00000399503|hu_hu|FALSE|FALSE (ssRNA)
RNA: GGGAGUUCUACAGUCCGACGAUCAAAGACUGGAUGCUUCAGUAGCUCUCUUGAUGGAGGUCUGUCCUGAGGUUGAAGUUCUAAACAACGAAGAGCCACAUCUCGUAAACCAGGAGACAAAUGUGAAGGGAUCGAUGGAGCAGUCAACAGAGGAUUGAGCAUCA
B16: 2840810_2840930_7205_3pUTR_ENSG00000087266_ENST00000503393|human|control|control (ssRNA)
RNA: GGGAGUUCUACAGUCCGACGAUCUGAGACCCUGUCUCAGAAAAAAAAAAAAAGAAAAGAAAAAGAAAAAGACAACAAGUUAAAAAAUGGGCAAAAGAUGAUAGACACUUCACAGGAGACAAAAUCAAAAUGGUUAAUAAAAACCAACAGAGGAUUGAGCAUCA
B17: chr1:39494447:39494448:+_ENSG00000168653_ENST00000372967|hu_mus|hu_hu_hu_mus_False|98_98 (ssRNA)
RNA: GGGAGUUCUACAGUCCGACGAUCGCACCGAGCGGCGAUCUUGUAGGGCUGUUCUGCGCUUAGGAACAUAAAGUGCCGGUCCAGGCUGAUGCCCAGCUUUUUCUGUAUGUCAAGGAAAGGCAUGGCUCUGCAGUGCCCUUGUCACAACAGAGGAUUGAGCAUCA
B18: chr16:75674161:75674162:-_ENSG00000065427_ENST00000302445|hu_hu|motif|central (ssRNA)
RNA: GGGAGUUCUACAGUCCGACGAUCCCUACCUGCCACCUUUAAGGUGAUGUCAGUCAGGUGAUCCCCAGGCUGCAGGUGACGGUAUUUUUGGAUGAAGUCAGUGAGUGAGAUGUCUACAUGGAACUUGUGUGGGUAUGGGUCUUCCAACAGAGGAUUGAGCAUCA
B19: 76004153_76004273_12107_CDS_ENSMUSG00000022565_ENSMUST00000071869|mouse|control|control (ssRNA)
RNA: GGGAGUUCUACAGUCCGACGAUCCUUCAUGGCCUGGAAGAGGGAGAUGAGUUUCCCAGAGUAGGGGUCCUUGUAGCCAGUGACGGCACGCUCAGCUGACAGCAGCUUGUCCUUGAACUCGGGGCCCACAAUACCCAUACGAACCAACAGAGGAUUGAGCAUCA
B20: chr11:93905761:93905762:+_ENSMUSG00000020859_ENSMUST00000103168|mus_mus|motif|central (ssRNA)
RNA: GGGAGUUCUACAGUCCGACGAUCCGCUGGCACCCCGGUAGAAAUAGAAAAGUGCACAAGCAGCAAAACAGAGAGAGAUACGGAGAUCGCAGAAUUAAUGACCACCGCCCCGCCAACAAAGCCAAACACAAACAGCAGCAUGCACAACAGAGGAUUGAGCAUCA
B21: chr13:113691719:113691720:-_ENSMUSG00000016018_ENSMUST00000022281|mus_hu|FALSE|FALSE (ssRNA)
RNA: GGGAGUUCUACAGUCCGACGAUCGUAUUCACCAGAAGAAAUCCAUCGGAAAUCCUUCCCAUCAAAUUUGCGGGCAUUUGUAAAUAAAACAGUUCUAGCUGGCAUGUUAAUUCCCAUAGCAAAGGUCUCCGUGGCAAAUAAGGCCAACAGAGGAUUGAGCAUCA
B22: chr7:135612788:135612789:-_ENSG00000105887_ENST00000393085|hu_mus|FALSE|FALSE (ssRNA)
RNA: GGGAGUUCUACAGUCCGACGAUCGCCAAGAGGUGAAAACAAAGGUCUCAAAACACCCUGUUGCAUUAUAUUGACUCAUAGACUGAUCAUGUGCCUUCCACUUCCUAGCAGAAUGUCCAACUCUAUAGCUGCUUGGCCUUUUGGCAACAGAGGAUUGAGCAUCA

biological target: T1, UNK ZnF1-3; experiment: nsRBNS (natural sequence RNA bind-n-seq); RBNS binding buffer (assumed for nsRBNS): 25 mM Tris pH 7.5, 150 mM KCl, 3 mM MgCl2, 0.01% Triton X-100, 500 ug/ml BSA, 20 U/ml SUPERase-In, 4 C; UNK is unkempt and MSI1 is Musashi-1; names of the RNAs are library labels; protein concentration not given here; high values mean tight binding

Binder | binding signal [enrichment R]
B1 | 0.944
B2 | 0.719
B3 | 0.872
B4 | 1.14
B5 | 0.44
B6 | 4.75
B7 | 1.29
B8 | 3.8
B9 | 0.886
B10 | 1.23
B11 | 1.33
B12 | 12.8
B13 | 0.817
B14 | 0.781
B15 | 1.08
B16 | 8.04
B17 | 0.548
B18 | 0.761
B19 | 1.29
B20 | 2.32
B21 | 1.77
B22 | 1.02
